# Legend:
# GRK3 = tested on: T1, GRK3
# T1 construct: gene ADRBK2
# HASPIN = tested on: T2, HASPIN
# T2 construct: gene GSG2
# IKK-beta = tested on: T3, IKK-beta
# T3 construct: gene IKBKB
# [1] = tested on: JAK1(JH1domain-catalytic)
# [2] = tested on: JAK2(JH1domain-catalytic)
# [3] = tested on: JAK3(JH1domain-catalytic)
# GRK2 = tested on: T4, GRK2
# T4 construct: gene ADRBK1
# IKK-epsilon = tested on: T5, IKK-epsilon
# T5 construct: gene IKBKE
# [4] = tested on: JAK1(JH2domain-pseudokinase)
# JNK1 = tested on: T6, JNK1
# T6 construct: gene MAPK8
# 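Further: kd values determined as follow-up on hits from a single-replicate KINOMEscan panel screen.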
smiles,measurement,setting,value
Cc1ccc(NC(=O)c2cccc(C#N)c2)cc1-c1ccc(C(=O)Nc2ccncc2)cc1 [GSK1398463],Kd,FRK,190 nM
COc1ccc(NC(=O)c2ccc(-c3cc(-c4nnc(C)o4)ccc3C)cc2)cc1 [GW595885],Kd,GRK3,> 10000 nM
Cl.Cl.c1ccc(-c2cc3ccncc3cc2OC2CCNCC2)cc1 [GSK1122999],Kd,HASPIN,90 nM
same,Kd,IKK-beta,24 nM
COC(=O)c1cccc(NC(=O)NCCNc2ccnc(Nc3ccc(F)cc3)n2)c1 [GSK1379883],Kd,HUNK,> 10000 nM
Cl.O=S(=O)(c1cccc(F)c1)c1ccc(Nc2ncnc3cc(Br)sc23)cc1Cl [GSK306886],Kd,FLT4,> 10000 nM
C[C@@H]1CCN(C(=O)CO)C[C@@H]1N(C)c1ncnc2[nH]ccc12,Kd,[1],120 nM
same,Kd,[2],11 nM
same,Kd,[3],3.6 nM
Nc1nc(-c2cccnc2)c(-c2ccnc3ccccc23)s1 [GW684083],Kd,HASPIN,650 nM
CNc1nccc(-c2c(-c3ccc(F)cc3)ncn2C2CCN(C)CC2)n1 [SB-222903],Kd,GRK2,> 10000 nM
CCC(CC)(CC)n1cnc2c(N)ncnc21 [SKF-97620],Kd,FGFR2,> 10000 nM
CCc1nc(-c2cccc(C)c2)c(-c2ccnc(NC(=O)c3ccccc3)c2)s1,Kd,IKK-epsilon,> 10000 nM
Nc1nc(-c2ccc3c(N)n[nH]c3c2)cc(N2CCC[C@@H](C(=O)Nc3ccccc3)C2)n1.O=C(O)C(F)(F)F.O=C(O)C(F)(F)F [GSK2288359],Kd,IGF1R,> 10000 nM
same,Kd,[2],> 10000 nM
CC(C)(C)c1ccc(-n2cnc3c(N)ncnc32)cc1 [SKF-97263],Kd,[4],250 nM
CN1c2ccc(-c3ccc(C(=O)NCCO)cc3)cc2-c2[nH]ncc2S1(=O)=O,Kd,[3],6800 nM
FC(F)(F)c1ccc(-c2nn3ncccc3c2-c2ccnc(Nc3cccc(C(F)(F)F)c3)n2)cc1 [GW828205],Kd,FGFR2,> 10000 nM
COc1ccc(NC(=O)Nc2ccc(C)c(-c3ccc(C(=O)Nc4ccncc4)cc3)c2)cc1 [GSK1398475],Kd,FLT3,2200 nM
CC(=O)Nc1n[nH]c2ncc(-c3ccccc3)cc12 [SB-548492],Kd,[4],380 nM
Cl.c1ccc(Cn2ccc3cc(Nc4ncnc5ccccc45)ccc32)cc1 [GW275568],Kd,[2],> 10000 nM
O=C(Nc1ccccc1F)NC1CCN(c2ccnc(Nc3ccc(F)cc3)n2)C1 (stereo not drawn) [GSK1379722],Kd,ICK,> 10000 nM
same,Kd,IGF1R,> 10000 nM
CCc1nc(-c2cccc(N(C)S(=O)(=O)c3ccccc3)c2)c(-c2ccnc(Nc3ccc(N4CCN(C(C)=O)CC4)nc3)n2)s1 [GSK1645895],Kd,GAK,250 nM
Nc1n[nH]c2nnc(-c3ccccc3)cc12 [SB-517389],Kd,HIPK3,290 nM
O=C(Nc1n[nH]c2nc(-c3ccco3)c(Br)cc12)c1ccc(CN2CCCC2)cc1.O=C(O)[C@H](O)[C@@H](O)C(=O)O [SB-742352],Kd,FLT3,45 nM
Fc1cccc(COc2ccc(Nc3ncnc4sc(-c5ccc[nH]5)cc34)cc2Cl)c1 [GW707818],Kd,[2],> 10000 nM
COC(=O)c1c(-c2ccccc2)c2cc(Cl)ccc2c(=O)n1Cc1ccc(S(C)(=O)=O)cc1,Kd,GAK,> 10000 nM
same,Kd,JNK1,61 nM
Cn1cc(-c2ccc3c(c2)CCN3C(=O)Cc2cccc(C(F)(F)F)c2)c2c(N)ncnc21 [GSK2606414],Kd,GRK4,> 10000 nM

# Reference: publication PMC5540273 (PLoS ONE, 2017)
